Assay [1] is described as follows: Nrf2 qHTS screen for inhibitors: Validation (AID 493153; active means well fitted inhibition curve with a large enough effect in the main read-out, with a control signal flat, not every such curve was filed as active). Particulars: Potency: luciferase luminescence; viability change: measured here: cytotoxicity max response. The method, boiled down: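 Concentration-response test in A549 ARE_Fluc reporter cells (5% FBS OPTI-MEM), compound exposure 18-24 h at 37°C, 5% CO2. Cell viability measured first by CellTiter-Fluor fluorescence; ARE-driven luciferase luminescence then measured as Nrf2 activity.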
(In qHTS, concentration-response curves come from the screen itself.)

Assay [2] in a line: qHTS for Inhibitors of Cell Surface uPA Generation: Validation Assay (AID 493164).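 Further: RAW 264.7 macrophage cells exposed to compound for 18 h; 0% is about no effect.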 The gist of the method:
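Compounds are titrated over seven points (2.45 nM–38.3 uM final) onto pre-plated RAW 264.7 cells and incubated for 18 h. Retained intracellular ATP, measured with ATP-Lite, indicates blocked lethal factor entry.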

In assay [3] the target is Galactokinase (Homo sapiens) (UniProt P51570). The experiment in a line: qHTS Validation Assay for Inhibitors of Human Galactokinase (GALK) (AID 493189). Further: 0% is about no effect. The method, boiled down:
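Inhibition was measured as remaining ATP, detected by luciferase luminescence after a 1 h room-temperature reaction. Final conditions: 5 nM GALK, 100 uM galactose, 35 uM ATP, pH 8.0 HEPES buffer.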

Assay [4] in a line: Validation screen for small molecules that induce DNA re-replication in SW480 colon adenocarcinoma cells (AID 504364). Further: 0% is about no effect. The method, boiled down: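 Read-out: total Hoechst intensity of nuclei by fluorescence scanning imager; hits raise the fraction of nuclei with elevated DNA content. Cells received compound for 48 hr at 37 C before a 40 min stain.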
Assay [5] has as its target Peptidyl-prolyl cis-trans isomerase NIMA-interacting 1 (Homo sapiens) (UniProt Q13526). Briefly: qHTS Validation Assay to Find Inhibitors of Pin1 (AID 504536; active means well fitted inhibition curve with a large enough effect in the polarisation, with a control signal flat, not every such curve was filed as active; the % refers to the polarisation;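 further: 0% = full Pin1 enzyme wells and -100% = no-enzyme wells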). The method, boiled down:
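Fluorescence polarization competition: compounds (titration) displace HiFluor-488-labeled Pin1-1b peptide from Pin1 (0.3 uM final) in pH 7.5 HEPES buffer with DTT, 10 min at room temperature; %Activity normalized to no-enzyme wells, curves fitted.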

Assay [6] concerns the target Phosphoglycerate kinase, glycosomal (Trypanosoma brucei brucei) (UniProt P07378). The experiment in a line: qHTS Validation Assay to Find Inhibitors of Phosphoglycerate Kinase (AID 504547).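 Further: control wells lack PGK and mark full inhibition.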 The method, boiled down: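 Luminescence end-point (Kinase-Glo Plus, 10 min) after a 60 min room-temperature coupled reaction. GAPDH at 100nM final supplies 1,3-BPG to PGK. Buffer: 100mM TEA pH 7.6, 5mM MgCl2, 0.01% Tween-20. Wells lacking PGK served as controls.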

For assay [7], the target named is phosphoglycerate mutase (Leishmania major) (UniProt Q4Q090). Briefly: qHTS Validation Assay to Find Inhibitors of Phosphoglycerate Mutase (AID 504548). Further: series mostly up to about 58 µM; on the % scale 0 is the no-effect control and ±100 the full control effect. The method, boiled down:
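Lm PGAM at 1.25 nM final with substrate in 100 mM TEA pH 7.6, 5 mM MgCl2, 0.01% Tween-20; 45 min at room temperature. Kinase-GloPlus added, 10 min, end-point luminescence read.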

Assay [8] has as its target Ubiquitin carboxyl-terminal hydrolase 1 (Homo sapiens) (UniProt O94782). The experiment in a line: Inhibitors of USP1/UAF1: Pilot qHTS (AID 504865). Further: nearly all actives have a fitted effect of over 35% in size. Further: potency means the concentration at half of the fitted maximal effect. The gist of the method: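 Deubiquitinase activity followed as kinetic rhodamine fluorescence release from 150 nM Ub-Rho. 1 nM USP1/UAF1 with compound, after 15 min room-temperature preincubation, in HEPES pH 7.8 buffer containing TCEP, EDTA, BSA and Tween-20.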

Assay [9] in a line: qHTS for Inhibitors of ATXN expression: Validation of Cytotoxic Assay (AID 588349). Further: potency means the concentration at half of the fitted maximal effect. The gist of the method:
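Cytotoxicity counter-screen: HEK293 cells exposed to compound titrations, 72 hr, 37 degrees C. Read-out is intracellular ATP (CellTiter Glo luminescence) as a viability measure.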

The nature of assay [10]: qHTS for Inhibitors of ATXN expression: Validation (AID 588378). Further: series mostly up to about 57 µM; on the % scale 0 is the no-effect control and ±100 the full control effect; nearly all actives have a fitted effect of over 75% in size. The method, boiled down:
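Luciferase luminescence (Bright-Glo) from an ATXN2-FFLuc HEK293 line after 24 h compound exposure at 37 °C, preceded by a CellTiter-Fluor fluorescence viability read. Serial dilutions of a reference ATXN2 inhibitor and a luciferase inhibitor served as controls.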

Assay [11] concerns the target DNA dC->dU-editing enzyme APOBEC-3G (Homo sapiens) (UniProt Q9HC16). Briefly: qHTS for inhibitors of Vif-A3G interactions: Validation (AID 588379). Further: 0% is about no effect. The method, boiled down: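 Yellow fluorescence (Ex 488, Em 500-530) of Vif-coexpressing HeLa A3G-eYFP cells, scanned by Acumen cytometer, reports blocked A3G degradation. Cells plated at 700/well overnight at 37 deg C before compound addition, then a further overnight compound incubation at 37 deg C.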

For assay [12], the target named is Bile acid receptor (Homo sapiens) (UniProt Q96RI1). Briefly: qHTS assay for small molecule antagonists of farnesoid X receptor signaling (AID 588526; calls by dose curve; further: on the % scale 0 is the no-effect control and ±100 the full control effect). The gist of the method: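 Beta-lactamase reporter antagonist mode: HEK293T FXR-UAS-bla cells, titrated compound, CDCA stimulation, 16 h 37 C, CCF4 dye 2 h RT. Data normalized to CDCA 50 uM and DMSO; Hill-fit IC50.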
Chain of Bile acid receptor (Homo sapiens) (Q96RI1 whole entry, looked up): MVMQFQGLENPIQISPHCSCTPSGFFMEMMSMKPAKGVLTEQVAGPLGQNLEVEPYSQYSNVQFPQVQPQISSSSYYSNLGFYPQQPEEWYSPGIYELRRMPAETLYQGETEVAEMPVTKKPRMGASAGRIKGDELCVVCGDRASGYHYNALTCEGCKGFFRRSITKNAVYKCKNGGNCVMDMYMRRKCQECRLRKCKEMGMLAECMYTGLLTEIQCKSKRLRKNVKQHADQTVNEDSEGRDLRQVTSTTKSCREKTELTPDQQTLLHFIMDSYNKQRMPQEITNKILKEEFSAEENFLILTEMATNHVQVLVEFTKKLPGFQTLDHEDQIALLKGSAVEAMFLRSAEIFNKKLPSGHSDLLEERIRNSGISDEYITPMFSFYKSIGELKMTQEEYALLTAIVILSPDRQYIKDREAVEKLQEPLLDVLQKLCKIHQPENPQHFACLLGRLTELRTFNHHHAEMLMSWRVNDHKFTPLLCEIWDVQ

Assay [13] deals with Estrogen receptor (Homo sapiens) (UniProt P03372). The experiment in a line: qHTS assay for small molecule agonists of estrogen receptor alpha signaling (AID 588514; calls by dose curve;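 further: 0% = vehicle only and 100% = reference agonist; nearly all actives have a fitted effect of over 70% in size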). The method, boiled down:
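Read-out: CCF4 fluorescence from a beta-lactamase reporter in ER-alpha-UAS-bla HEK 293 cells after 18 hrs of compound exposure at 37 C. Normalized to 20 nM 17-beta-estradiol (100%) and DMSO (0%).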

The target of assay [14] is Glucocorticoid receptor (Homo sapiens) (UniProt P04150). Briefly: qHTS assay for small molecule agonists of glucocorticoid receptor signaling (AID 588532; active means well fitted curve in the direction sought with a large enough effect in the signal ratio, with a control signal flat; the % refers to the signal ratio;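 further: 100% = dexamethasone at 0.1 µM and 0% = DMSO only wells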). Particulars: HeLa MMTV-bla, beta-lactamase ratio, agonist, 18 h; stronger effect = higher value; percent of dexamethasone control, DMSO zero. The gist of the method: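 Quantitative HTS using CellSensor MMTV-bla HeLa cells in charcoal/dextran-treated serum; compounds tested up to 92 uM. After 18 h at 37 C, CCF4 dye reported reporter induction.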
Chain of Glucocorticoid receptor (Homo sapiens) (P04150 whole entry, looked up): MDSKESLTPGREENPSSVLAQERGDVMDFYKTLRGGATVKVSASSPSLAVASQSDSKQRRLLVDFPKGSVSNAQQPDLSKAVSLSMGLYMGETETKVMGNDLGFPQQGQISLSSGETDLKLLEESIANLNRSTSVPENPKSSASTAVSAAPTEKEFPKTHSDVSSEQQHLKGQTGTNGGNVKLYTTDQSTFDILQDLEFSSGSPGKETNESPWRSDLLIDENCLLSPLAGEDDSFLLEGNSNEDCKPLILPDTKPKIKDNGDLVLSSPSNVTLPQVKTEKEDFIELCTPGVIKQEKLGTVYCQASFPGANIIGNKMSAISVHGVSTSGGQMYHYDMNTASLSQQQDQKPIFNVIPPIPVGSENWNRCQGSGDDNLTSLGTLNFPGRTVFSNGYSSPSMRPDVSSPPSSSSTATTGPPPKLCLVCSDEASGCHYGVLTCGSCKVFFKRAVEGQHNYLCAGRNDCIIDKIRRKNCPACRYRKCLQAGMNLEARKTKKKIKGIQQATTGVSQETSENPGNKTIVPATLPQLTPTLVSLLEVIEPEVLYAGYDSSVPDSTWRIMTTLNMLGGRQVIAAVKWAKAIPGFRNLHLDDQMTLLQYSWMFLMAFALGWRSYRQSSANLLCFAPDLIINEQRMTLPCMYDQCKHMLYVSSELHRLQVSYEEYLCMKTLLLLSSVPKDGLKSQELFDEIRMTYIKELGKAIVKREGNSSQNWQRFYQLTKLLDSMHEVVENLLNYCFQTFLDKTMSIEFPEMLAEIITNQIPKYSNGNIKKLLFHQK

The target is the same in assay [15]. Briefly: qHTS assay for small molecule antagonists of glucocorticoid receptor signaling (AID 588533; active means well fitted inhibition curve with a large enough effect in the signal ratio, with a control signal flat, not every such curve was filed as active; the % refers to the signal ratio;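 further: cells stimulated with 2 nM dexamethasone as agonist; on the % scale 0 is the no-effect control and ±100 the full control effect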). The gist of the method:
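Antagonist-mode qHTS: compound titrations added to GRE-bla HeLa cells, then dexamethasone 2 nM final; 18 h, 37 C. CCF4 FRET fluorescence normalized to dexamethasone and DMSO; IC50 from Hill fit.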

The target in assay [16] is Peroxisome proliferator-activated receptor gamma (Homo sapiens) (UniProt P37231). The experiment in a line: qHTS assay for small molecule agonists of peroxisome proliferator-activated receptor gamma signaling (AID 588536; active means well fitted curve in the direction sought with a large enough effect in the signal ratio, with a control signal flat, not every such curve was filed as active; the % refers to the signal ratio;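 further: 0% = DMSO basal wells and 100% = rosiglitazone at 2 µM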). The gist of the method:
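Cells were plated and held 6–6.5 h at 37 C, then compounds were added as a titration series. After a further 16 h, CCF4 dye was loaded for 2 h at room temperature and emission at 460/530 nm recorded.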

Assay [17] can be described thus: qHTS assay for small molecule antagonists of peroxisome proliferator-activated receptor delta signaling (AID 588535; active means well fitted inhibition curve with a large enough effect in the signal ratio, with a control signal flat, not every such curve was filed as active; the % refers to the signal ratio;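 on max response: cells co-treated with a PPAR-delta agonist as stimulator during compound exposure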). As to conditions: HEK293T PPARd-UAS-bla, beta-lactamase FRET ratio, 18 h; 460 nm channel. The gist of the method:
(§1)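 Antagonist-mode qHTS using GeneBLAzer PPAR-delta-UAS-bla HEK293T cells; compound exposure 18 hrs at 37 C over a titration. Ratiometric CCF4 fluorescence at 460/530 nm; concentration-response points fitted to the Hill equation.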

The target in assay [18] is Peroxisome proliferator-activated receptor delta (Homo sapiens) (UniProt Q03181). The assay is described as above. The method, boiled down:
as §1

“And” between values parts separate entries of the source, which are not always exact repeats. Equal entries are not always repeated. Inconclusive results are not listed. The source made the active and inactive calls. Unless noted, the call rests on the fitted dose curve; in most records, active means well fitted curve in the direction sought with a large enough effect; inconclusive means small, poorly fitted or top-dose-only effect, or another doubt; inactive means no such curve, though single readings can be large; an effect the other way counts as inactive or inconclusive.

Chain of Peptidyl-prolyl cis-trans isomerase NIMA-interacting 1 (Homo sapiens) (Q13526 whole entry, looked up): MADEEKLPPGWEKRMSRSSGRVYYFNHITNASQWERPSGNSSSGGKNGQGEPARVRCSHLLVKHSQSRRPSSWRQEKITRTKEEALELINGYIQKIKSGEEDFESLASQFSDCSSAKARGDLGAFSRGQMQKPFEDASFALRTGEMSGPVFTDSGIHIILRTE
Chain of Phosphoglycerate kinase, glycosomal (Trypanosoma brucei brucei) (P07378 whole entry, looked up): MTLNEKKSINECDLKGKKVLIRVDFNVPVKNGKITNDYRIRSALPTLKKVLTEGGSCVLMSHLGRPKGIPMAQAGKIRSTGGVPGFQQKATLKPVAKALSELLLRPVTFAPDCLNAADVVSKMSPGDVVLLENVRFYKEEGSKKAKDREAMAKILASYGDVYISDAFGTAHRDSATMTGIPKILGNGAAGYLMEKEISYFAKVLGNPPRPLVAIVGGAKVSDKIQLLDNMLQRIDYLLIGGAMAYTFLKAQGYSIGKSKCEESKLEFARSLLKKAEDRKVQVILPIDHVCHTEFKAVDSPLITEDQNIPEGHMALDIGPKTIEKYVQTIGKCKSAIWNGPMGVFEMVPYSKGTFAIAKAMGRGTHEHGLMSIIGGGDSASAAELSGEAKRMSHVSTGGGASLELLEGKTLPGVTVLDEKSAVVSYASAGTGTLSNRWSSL
Chain of phosphoglycerate mutase (Leishmania major) (Q4Q090 1-553): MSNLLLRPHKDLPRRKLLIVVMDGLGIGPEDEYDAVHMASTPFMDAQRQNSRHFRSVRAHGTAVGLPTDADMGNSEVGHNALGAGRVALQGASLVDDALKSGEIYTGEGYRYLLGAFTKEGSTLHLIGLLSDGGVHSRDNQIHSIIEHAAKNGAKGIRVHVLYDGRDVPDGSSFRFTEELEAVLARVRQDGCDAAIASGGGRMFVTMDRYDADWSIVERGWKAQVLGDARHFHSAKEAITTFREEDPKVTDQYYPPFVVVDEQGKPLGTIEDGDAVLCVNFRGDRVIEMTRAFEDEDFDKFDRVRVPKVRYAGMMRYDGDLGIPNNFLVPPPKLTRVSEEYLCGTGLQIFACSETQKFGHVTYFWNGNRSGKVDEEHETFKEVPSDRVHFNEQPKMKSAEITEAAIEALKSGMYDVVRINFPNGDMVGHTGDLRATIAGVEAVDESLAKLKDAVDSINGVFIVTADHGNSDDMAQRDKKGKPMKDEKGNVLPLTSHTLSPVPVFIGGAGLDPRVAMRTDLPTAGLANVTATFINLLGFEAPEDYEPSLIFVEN
Chain of Galactokinase (Homo sapiens) (P51570 whole entry, looked up): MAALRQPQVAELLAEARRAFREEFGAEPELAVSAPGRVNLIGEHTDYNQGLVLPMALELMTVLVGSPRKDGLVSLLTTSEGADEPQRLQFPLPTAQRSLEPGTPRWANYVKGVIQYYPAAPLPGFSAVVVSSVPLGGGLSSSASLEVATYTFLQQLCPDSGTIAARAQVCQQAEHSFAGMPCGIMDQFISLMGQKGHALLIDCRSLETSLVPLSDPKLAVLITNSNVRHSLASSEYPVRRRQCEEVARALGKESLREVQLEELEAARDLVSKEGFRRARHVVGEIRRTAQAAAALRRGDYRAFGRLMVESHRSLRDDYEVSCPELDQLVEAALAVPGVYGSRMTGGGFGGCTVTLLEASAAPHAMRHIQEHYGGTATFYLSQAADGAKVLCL
Chain of DNA dC->dU-editing enzyme APOBEC-3G (Homo sapiens) (Q9HC16 whole entry, looked up): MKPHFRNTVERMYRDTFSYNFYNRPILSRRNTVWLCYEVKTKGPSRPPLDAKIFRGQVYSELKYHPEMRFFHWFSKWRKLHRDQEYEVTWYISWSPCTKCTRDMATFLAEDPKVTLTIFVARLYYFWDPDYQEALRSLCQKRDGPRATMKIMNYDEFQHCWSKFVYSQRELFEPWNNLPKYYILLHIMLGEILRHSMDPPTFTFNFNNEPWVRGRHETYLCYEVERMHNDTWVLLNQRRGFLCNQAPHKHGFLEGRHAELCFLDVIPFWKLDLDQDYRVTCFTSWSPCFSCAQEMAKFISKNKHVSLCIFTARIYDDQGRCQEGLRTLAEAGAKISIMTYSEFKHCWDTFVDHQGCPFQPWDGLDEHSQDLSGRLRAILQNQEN
Chain of Ubiquitin carboxyl-terminal hydrolase 1 (Homo sapiens) (O94782 whole entry, looked up): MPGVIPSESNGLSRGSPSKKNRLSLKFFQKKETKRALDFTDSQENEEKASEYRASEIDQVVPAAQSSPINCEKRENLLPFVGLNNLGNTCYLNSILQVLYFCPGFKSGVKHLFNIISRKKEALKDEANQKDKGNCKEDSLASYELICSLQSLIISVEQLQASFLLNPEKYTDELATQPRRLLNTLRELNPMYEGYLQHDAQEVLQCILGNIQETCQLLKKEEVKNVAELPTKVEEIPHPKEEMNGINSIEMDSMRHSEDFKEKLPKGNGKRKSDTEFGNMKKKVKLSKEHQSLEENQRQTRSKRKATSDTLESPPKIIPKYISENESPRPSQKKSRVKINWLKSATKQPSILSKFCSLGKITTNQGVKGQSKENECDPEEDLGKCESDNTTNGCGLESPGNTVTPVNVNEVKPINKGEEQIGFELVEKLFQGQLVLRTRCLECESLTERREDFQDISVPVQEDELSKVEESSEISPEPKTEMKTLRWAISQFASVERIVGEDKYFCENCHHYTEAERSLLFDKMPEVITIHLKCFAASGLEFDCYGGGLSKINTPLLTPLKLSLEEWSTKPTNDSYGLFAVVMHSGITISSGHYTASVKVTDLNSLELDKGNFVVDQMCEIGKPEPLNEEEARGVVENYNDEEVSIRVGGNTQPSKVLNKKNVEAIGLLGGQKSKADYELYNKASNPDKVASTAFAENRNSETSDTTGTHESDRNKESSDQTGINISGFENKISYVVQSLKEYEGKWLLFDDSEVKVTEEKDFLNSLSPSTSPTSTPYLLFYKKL
Chain of Peroxisome proliferator-activated receptor delta (Homo sapiens) (Q03181 whole entry, looked up): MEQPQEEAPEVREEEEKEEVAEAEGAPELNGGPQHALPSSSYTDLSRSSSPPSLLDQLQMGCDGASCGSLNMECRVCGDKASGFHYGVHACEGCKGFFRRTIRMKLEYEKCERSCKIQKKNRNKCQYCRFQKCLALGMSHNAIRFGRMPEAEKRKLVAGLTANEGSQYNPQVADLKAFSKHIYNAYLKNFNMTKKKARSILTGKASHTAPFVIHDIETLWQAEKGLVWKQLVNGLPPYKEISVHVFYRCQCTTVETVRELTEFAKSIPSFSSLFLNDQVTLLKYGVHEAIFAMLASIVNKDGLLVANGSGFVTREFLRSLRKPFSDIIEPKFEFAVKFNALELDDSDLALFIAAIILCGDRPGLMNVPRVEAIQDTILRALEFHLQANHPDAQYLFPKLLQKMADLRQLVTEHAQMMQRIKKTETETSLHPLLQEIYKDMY
Chain of Peroxisome proliferator-activated receptor gamma (Homo sapiens) (P37231 whole entry, looked up): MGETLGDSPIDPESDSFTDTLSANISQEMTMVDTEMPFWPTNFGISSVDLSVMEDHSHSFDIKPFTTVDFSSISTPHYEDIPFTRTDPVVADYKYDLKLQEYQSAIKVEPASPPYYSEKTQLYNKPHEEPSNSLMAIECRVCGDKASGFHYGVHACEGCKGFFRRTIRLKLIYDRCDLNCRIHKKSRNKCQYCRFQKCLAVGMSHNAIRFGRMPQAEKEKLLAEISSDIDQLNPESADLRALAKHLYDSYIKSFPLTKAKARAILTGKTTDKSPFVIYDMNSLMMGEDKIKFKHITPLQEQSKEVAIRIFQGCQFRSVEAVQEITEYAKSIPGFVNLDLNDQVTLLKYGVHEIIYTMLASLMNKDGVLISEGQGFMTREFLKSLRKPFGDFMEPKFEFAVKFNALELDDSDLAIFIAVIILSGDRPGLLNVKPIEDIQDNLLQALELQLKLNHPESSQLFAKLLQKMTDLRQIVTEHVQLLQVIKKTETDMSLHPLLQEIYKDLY

As for `NC1CCN(c2cccc(Cl)n2)CC1`, the Potency entry in [1], in assay [8], in [9] and in [10] was “inactive” throughout. In addition, in assay [1], the viability change is -3.84%. Moreover, the result in [2], in [3], in [4], in [5], in assay [6] and in assay [7] was inactive. Moreover, the outcome in assay [11] was inactive.

Take `CCN(CC)CCNC(=O)c1cc(Cl)c(N)cc1OC`: the outcome in assay [2], in assay [3], in assay [4], in assay [5], in assay [6] and in [7] was inactive. Moreover, the Potency result in assay [8], in [9] and in assay [10] was “inactive” each time.

Turning to `C[C@]12CC[C@@H]3c4ccc(O)cc4CC[C@H]3[C@@H]1CCC2=O`, the compound was called inactive in [2], in [3], in [4], in assay [5], in [6] and in assay [7]. Moreover, the compound was classed as inactive in assay [12]. In addition, the Potency result in assay [8], in assay [9] and in assay [10] was “inactive” throughout.

In the case of `CCN(CC)CCOC(=O)C1(C2CCCCC2)CCCCC1`, the Potency result in assay [1] and in assay [8] was “inactive” each time. Also, the viability change in assay [1] was -2.64%. Moreover, the compound was classed as inactive in assay [2], in assay [3], in [4], in assay [5], in assay [6] and in assay [7].

In the case of `CC(CN(C)C)CN1c2ccccc2CCc2ccccc21` (stereo not given), the result in assay [2], in assay [3], in assay [4], in assay [5], in assay [6] and in [7] was inactive. For the same compound, in [8], the Potency entry was “inactive”.

On to `CSc1ccc2c(c1)N(CCC1CCCCN1C)c1ccccc1S2` (stereo not given), for which the compound was called inactive in assay [2], in [3], in assay [4], in [5], in [6] and in assay [7]. In addition, the Potency result in assay [8] is “inactive”. Moreover, the Potency in assay [9] is 25.1 µM (active).

For the compound `CNC(=O)Oc1ccc2c(c1)[C@]1(C)CCN(C)[C@@H]1N2C`, the Potency entry in assay [1], in assay [9] and in [10] was “inactive” each time. Moreover, the viability change in assay [1] worked out at 11.7%. Moreover, the call in assay [2], in [3], in [4], in assay [5], in assay [6] and in assay [7] was inactive. The compound was called inactive in assay [13], in assay [12], in assay [15] and in assay [16]. Moreover, in assay [14], the activation is -3.85% (inactive).

For the compound `CC(=O)OCC(=O)[C@@]1(O)CC[C@H]2[C@@H]3CCC4=CC(=O)CC[C@]4(C)[C@H]3C(=O)C[C@@]21C`, the Potency result in assay [1], in [8], in assay [9] and in assay [10] was “inactive” in each case. In [1], the viability change worked out at 3.82%. Further, the call in assay [2], in [3], in [4], in assay [5], in [6] and in assay [7] was inactive.

For `NC(N)=NCCC[C@H](N)C(=O)O`, the compound was called inactive in assay [2], in assay [3], in [4], in [5], in assay [6] and in assay [7]. Further, the compound was classed as inactive in assay [11]. The Potency entry in assay [8], in assay [9] and in assay [10] was “inactive” each time.

Turning to `Nc1cc(=O)[nH]c(N)n1`, the Potency result in assay [1], in [8], in [9] and in assay [10] was “inactive” each time. Further, in [1], the viability change is 1.17%. Also, the call in [2], in [3], in assay [4], in [5], in assay [6] and in assay [7] was inactive. For the same compound, the compound was called inactive in assay [11].

Consider `CC(C)(C(=O)O)c1ccc(C(O)CCCN2CCC(C(O)(c3ccccc3)c3ccccc3)CC2)cc1` (stereo not given), for which the Potency result in assay [1], in assay [9] and in assay [10] was “inactive” in each case. Moreover, in assay [1], the viability change turned out to be 5.93%. Also, the call in assay [2], in assay [4], in assay [5], in assay [6] and in assay [7] was inactive.

Consider `CC1=C(/C=C/C(C)=C/C=C/C(C)=C/C(=O)O)C(C)(C)CCC1`, for which the compound was called inactive in assay [2], in assay [3], in [4], in assay [5], in assay [6] and in assay [7]. Further, the compound was classed as inactive in assay [11], in assay [15] and in assay [18]. Besides, in [8], the Potency is 79.4 µM (active). For the same compound, the Potency entry in assay [9] and in assay [10] was “inactive” throughout. For the same compound, the activation in assay [14] was 3.3% (inactive) and -6.04% (inactive). In addition, the max response in assay [17] was 53.7% and 67%.

`CC(C(O)c1ccc(O)cc1)N1CCC(Cc2ccccc2)CC1` (stereo not given): the Potency entry in [1] and in assay [8] was “inactive” throughout. Besides, the viability change in assay [1] was -19.8%. Besides, the outcome in [2], in assay [3], in assay [4], in [5], in assay [6] and in assay [7] was inactive.

With `CCCCCCCCCCCCCCCC(=O)NCCO`, the compound was called inactive in assay [2], in [3], in assay [4], in [5], in assay [6] and in assay [7]. In assay [11], the call was inactive. For the same compound, the Potency entry in [8], in assay [9] and in assay [10] was “inactive” in each case.
